NLRP3 yeast inh: inhibitors of NALP3 inflammasome in yeast | Yeast reconstituted NLRP3/ASC/caspase-1, beta-gal luminescence, 24 h | inhibition, % at 10 µM | 0.39% of 330,000 active | AID 2825;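 active = inhibition of 50% or more; inactive = inhibition below 50%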
tim23-1 inh: tim23-1 yeast growth inhibition. S. cerevisiae tim23-1 growth, BacTiter-Glo luminescence, 24 h. inhibition, % at 20 µM. 1.3% of 330,000 active;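 active = growth inhibition of the mutant yeast at or above 50%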;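 note: temperature-sensitive mutant grown at 25 °C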
tim10-1 inh: growth inhibitors of tim10-1 mutant yeast; S. cerevisiae tim10-1 ts strain growth, BacTiter-Glo, 24 h; inhibition, % at 20 µM; 2.2% of 330,000 active; AID 463190;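 active = inhibition of at least 40%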;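 note: mutant grown at 25 °C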
TIM10 inh: growth inhibitors of TIM10 yeast strain; S. cerevisiae TIM10 strain growth, BacTiter-Glo luminescence, 24 h; inhibition, % at 10 µM; 1.4% of 330,000 active; AID 463195;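 active = inhibition of 40% or more at the single tested concentration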;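 note: wild-type TIM10 isogenic control strain grown at permissive 25 °C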
NALP1 inh: inhibitors of NALP1 inflammasome in yeast. S. cerevisiae NALP1/ASC/caspase-1 growth, X-gal OD620, 72 h. inhibition, % at 10 µM. 0.61% of 280,000 active; in the data active = inhibition mostly above about 24%, no sharp cut-off; inactive = mostly below about 32%
Of the large screens only hits and unclear results are named; the others gave an inactive call. In the library only some 4% were active in any assay of this set; here they are far more common.

CCOc1ccc(S(=O)(=O)NCc2ccccn2)cc1	NALP1 inh 42
COc1cccc(C(=O)Nc2ccc(C(=O)NCC3CCCO3)cc2)c1 (centres undefined)	none (no result: NALP1 inh)
c1cc(CNC23CC4CC(CC(C4)C2)C3)ccn1	NALP1 inh 27.4
CCCC1CCC(C2=N/C(=C\c3ccc(OC)c(OC)c3)C(=O)O2)CC1 (centres undefined)	none
CCN1C(=O)[C@H]2[C@@H](c3ccc(-c4ccc(C(C)=O)cc4)c(OC)c3)N[C@@](Cc3ccccc3)(C(=O)OC)[C@H]2C1=O	none (no result: NALP1 inh)
Nc1ccc(-c2cc(-c3cccc(N)c3)nc(-c3ccccc3)n2)cc1	none
Cc1ccc(CNC(=O)Nc2ccc3c(c2)N(C)C(=O)CS3)cc1	NALP1 inh 31
CCCCc1cc(=O)oc2c(C)c(OCC(=O)NCC3CCC(C(=O)O)CC3)ccc12 (centres undefined)	none
CC(C)[C@H](NC(=O)c1ccco1)C(=O)OCC(=O)c1ccc(Br)s1	none (no result: NALP1 inh)
Cc1ccc(S(=O)(=O)N(Cc2cccnc2)Cc2cc3ccccc3[nH]c2=O)cc1	none
O=C(O)CCCn1cc(NC(=O)c2cccc(F)c2)cn1	NALP1 inh 27.2
Cc1cc(C)c(C(=O)Nn2c(C)nc3ccccc3c2=O)cc1C	none
CC(OC(=O)c1ccc(NC(=O)CC#N)cc1)C(=O)NC(c1ccccc1)c1ccccc1 (centres undefined)	none (no result: NALP1 inh)
O=S(=O)(Nc1nccs1)c1ccc(F)cc1	NALP1 inh 27.4
CCOc1cccc(CN2CCCC(N3CCc4cc(OC)c(OC)cc4C3)C2)c1O (centres undefined)	none
C[C@H](NC(=O)[C@@H]1Cc2ccccc2CN1)C(=O)NC1CCCC1	none
Cc1ccc(NC(=O)CSc2nnc(-c3cc(C)[nH]n3)n2N)c(C)c1	none
O=C(Cc1ccccc1)Nc1ccc2oc(=O)ccc2c1	NALP1 inh 35.9
Cc1ccc(C2=N/C(=C\N3CCCCC3)C(=O)O2)cc1	NALP1 inh 37.7
O=C1S/C(=C\c2ccc(O)c([N+](=O)[O-])c2)C(=O)N1c1ccccc1Cl	NALP1 inh 28.5
CCOCCCNC(=O)C1CC(=O)N(CCc2ccc(C)cc2)C1 (centres undefined)	NALP1 inh 37.5
Cn1c(N)c(C(C[N+](=O)[O-])c2c(F)cccc2Cl)c(=O)n(C)c1=O (centres undefined)	NALP1 inh 44
Cc1ccccc1NC(=O)Cc1nc(COC(=O)c2ccc(O)cc2O)cs1	none
Cc1cccc(N2C(=O)CSC23CCCCC3)c1	NALP1 inh 35
CC(/C=N/NC(=O)c1ccncc1)=C\c1ccc(C(C)C)cc1	none
CCc1cccc(CC)c1NC(=O)CSc1nc2ccc(N3C(=O)C4C5C=CC(C5)C4C3=O)cc2s1 (centres undefined)	none
O=C(CNC1CCCCCC1)Nc1ccc(N2CCCC2)cc1	none
CC1=NN(c2ccc(C)cc2)C(=O)/C1=C/c1ccc(-c2cc([N+](=O)[O-])ccc2O)o1	none
CC1CCCN(CCOCCOc2ccc(Br)cc2Cl)C1 (centres undefined)	NALP1 inh 48.0
CCN(CC)S(=O)(=O)c1ccc2[nH]cc(C(=O)NCCN3CCCCCC3)c(=O)c2c1	NALP1 inh 32
COc1ccc(S(=O)(=O)NCc2ccccn2)cc1	none
CCc1c(O)nc(SCC(=O)Nc2ccc(Br)cc2)n(-c2ccc(C)cc2)c1=O	NALP1 inh 35
CCCc1cc(=O)[nH]c(SCCOc2ccc(OCC)cc2)n1	NALP1 inh 43.7
CCCc1cc(=O)oc2c(CN(CC)CC)c(O)c(Cl)cc12	NALP1 inh 35.1
COc1ccc(OC)c(Nc2ncnc3ccc(Br)cc23)c1	none (no result: NALP1 inh)
CC(=O)c1ccc(N2C(=NC(=O)CCC3CCCC3)SC3CS(=O)(=O)CC32)cc1 (centres undefined)	none
O=S(=O)(c1cccs1)N1CCN(c2ccc(O)cc2)CC1	NALP1 inh 35
Cc1nn(C)c(C)c1NC(=O)CN1CCC(O)(c2ccc3c(c2)OCO3)CC1	NALP1 inh 31
COc1ccc(NC(=O)CC2Sc3ncnn3C2=O)cc1 (centres undefined)	NALP1 inh 94.8
CN1/C(=C\C=Nc2ccc3ccccc3c2)C(C)(C)c2ccccc21	NALP1 inh 28.3
O=C(c1ccc(Cl)cc1)N1CCCC(C(=O)N2CCN(c3ccccc3)CC2)C1 (centres undefined)	NALP1 inh 43.5
O=C(c1cc2ccccn2n1)N1CCN(Cc2ccccc2)CC1	NALP1 inh 33.7
CC1CCCN(CCOCCOc2ccc(Cl)cc2Br)C1 (centres undefined)	NALP1 inh 41.7
CCC(=O)N1c2ccc(S(=O)(=O)N3CCCC3)cc2CC1C (centres undefined)	none
CCC(C)N(C(=O)c1csnn1)C(C(=O)NC1CCCC1)c1ccccc1F (centres undefined)	none
